Data on 27 molecules can be found in PubChem BioAssay (NCATS).

Assay [1] is described as follows: NS1 protein of Zika virus - qHTS assay to identify small molecule inhibitors in human HEK 293 cells (AID 1347053). Note: series mostly up to about 46 µM; nearly all actives have a fitted effect of over 55% in size. The method in brief: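 In this cell-based screen, HEK 293 cultures received compound for one hour before Zika MR766 at MOI = 0.5. NS1 was quantified 24 hours later by TR-FRET, normalized to virus-free wells and infected wells.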
(In general: qHTS replaces the single test concentration by a dilution series.)

Assay [2] deals with T1, Tyrosine-protein phosphatase non-receptor type substrate 1 (Homo sapiens) + Leukocyte surface antigen CD47 (Homo sapiens) (UniProt P78324+Q08722). As to the kind of experiment: CD47-SIRPalpha protein protein interaction - LANCE assay qHTS validation (AID 1347057; active = well fitted curve in the direction sought with a large enough effect in the signal ratio, with a control signal flat, not every such curve was filed as active; the % refers to the signal ratio; note: series mostly up to about 38 µM). Put shortly:
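Inhibition of soluble CD47/SIRPalpha ectodomain association by titrated compounds, measured as 665/615 nm time-resolved FRET ratio after sequential 30 min room-temperature incubations.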
Background: TR-FRET usually uses a lanthanide donor and a delayed reading to cut background.

For assay [3], the target named is T1, Tyrosine-protein phosphatase non-receptor type substrate 1 (Homo sapiens) + Leukocyte surface antigen CD47 (Homo sapiens). As to the kind of experiment: CD47-SIRPalpha protein protein interaction - HTRF assay qHTS validation (AID 1347058; active = well fitted curve in the direction sought with a large enough effect in the signal ratio, not every such curve was filed as active; the % refers to the signal ratio; note: series mostly up to about 38 µM). The method in brief: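 Soluble extracellular domains (6His-CD47, Avi-tag-biotinylated SIRPalpha) in PBS pH 7.4 with 0.05% IGEPAL CA-630. Compounds were preincubated 30 min at RT with CD47 and anti-His-Eu, then SIRPalpha and SAV-XL665 were added. TR-FRET 665/615 ratio.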

Assay [4] shares this target. As to the kind of experiment: CD47-SIRPalpha protein protein interaction - Alpha assay qHTS validation (AID 1347059).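 Note: bead proximity luminescence from CD47 binding SIRPalpha after compound preincubation with SIRPalpha.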 The method in brief:
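AlphaScreen signal between CD47-His (12.5 nM) and biotin-SIRPalpha (25 nM) soluble extracellular domains, bead-captured via Ni-NTA and streptavidin. Compounds, in 7-point titrations, met SIRPalpha 30 min before CD47; PBS pH 7.4 with 0.05% IGEPAL.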

Assay [5] concerns the target Parathyroid hormone/parathyroid hormone-related peptide receptor (Homo sapiens) (UniProt Q03431). The assay is described as follows: qHTS for PTHR1 Agonists: Optimization Screen against the NCGC LOPAC library (AID 1347079).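 Note: GloSensor cAMP luminescence in HEK-293 GP2 cells expressing human PTHR1 with IBMX.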 The method in brief: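 HEK-293 GP2 cells, PTHR1 + GloSensor cAMP; 3000 cells/well, o/n. Luciferin + IBMX 0.5mM each (stock), 1 hr 37C. Cpd titration, 1 hr 37C. Lum after 15 min RT. Ctrl M-PTH(1-15) top 10uM.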

Assay [6] addresses N-terminal Xaa-Pro-Lys N-methyltransferase 1 (Homo sapiens) (UniProt Q9BV86). As to the kind of experiment: qHTS Assay for Inhibitors of N-terminal methyltransferase 1 (NTMT1): LOPAC validation of the NTMT1 SAHH-coupled ThioGlo3 Assay (AID 1347143).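 Note: SAH from peptide methylation measured as thiol fluorescence via SAHH coupling and ThioGlo3; nearly all actives have a fitted effect of over 70% in size.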 Note: potency is the fitted concentration of half-maximal effect. Put shortly:
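NTMT1 125nM + cpds (various conc.), 1 min RT; add SAM 100uM/SAHH 10uM/ThioGlo3 15uM (addition mix). SAHH-coupled thiol detection, Ex340/Em450, t0 and 30 min RT; signal normalized to background. LOPAC 1280-cpd pilot.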

Assay [7] concerns Zika virus NS2B-NS3 protease (unlinked). As to the kind of experiment: Optimization of GU AMC qHTS for Zika virus inhibitors: Unlinked NS2B-NS3 protease assay (AID 1347151). Note: nearly all actives have a fitted effect of over 80% in size. Note: potency is the fitted concentration of half-maximal effect. Put shortly: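 Unlinked protease (25 nM final); buffer 10 mM Tris-HCl pH 8.0 + 0.01% Tween 20; AMC substrate; 15 min RT, dark; Δfluorescence normalized to no-inhibitor/no-enzyme controls; 4-parameter Hill fit.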

Another assay deals with Furin (Homo sapiens) (UniProt P09958). The assay is described as follows: Furin counterscreen qHTS for Zika virus inhibitors (AID 1347149). Note: potency is the fitted concentration of half-maximal effect; nearly all actives have a fitted effect of over 70% in size. Put shortly:
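Counterscreen measures cleavage of 2 microM BOC-RVRR-AMC, below its ~15 microM Km, by 5 nM full-length human furin at pH 7.0 after a 15-min compound preincubation. Inhibition derives from the 15-min fluorescence increase at 37C.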

Records with an inconclusive call do not appear. The source made the active and inactive calls. Unless noted, calls come from the whole dose curve; as a rule, active = well fitted curve in the direction sought with a large enough effect; inconclusive = small, poorly fitted or top-dose-only effect, or another doubt; inactive = no such curve, though single readings can be large; an effect the other way counts as inactive or inconclusive.

T1 sequence (P78324 whole entry, looked up, the tested form may be a part): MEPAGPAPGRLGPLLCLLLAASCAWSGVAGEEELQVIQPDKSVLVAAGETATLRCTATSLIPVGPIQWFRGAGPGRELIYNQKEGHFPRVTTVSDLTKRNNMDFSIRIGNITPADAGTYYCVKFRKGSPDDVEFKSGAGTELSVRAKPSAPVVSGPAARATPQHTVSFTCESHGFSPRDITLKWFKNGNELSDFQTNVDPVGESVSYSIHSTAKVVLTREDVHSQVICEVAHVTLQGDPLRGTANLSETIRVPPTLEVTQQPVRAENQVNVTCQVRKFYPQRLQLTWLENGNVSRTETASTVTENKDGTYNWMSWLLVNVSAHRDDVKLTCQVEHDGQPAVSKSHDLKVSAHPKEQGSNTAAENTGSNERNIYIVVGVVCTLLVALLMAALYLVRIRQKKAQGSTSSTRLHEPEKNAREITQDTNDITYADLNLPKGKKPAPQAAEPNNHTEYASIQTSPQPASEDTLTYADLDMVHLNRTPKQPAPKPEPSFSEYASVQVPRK
T1 sequence (Q08722 whole entry, looked up, the tested form may be a part): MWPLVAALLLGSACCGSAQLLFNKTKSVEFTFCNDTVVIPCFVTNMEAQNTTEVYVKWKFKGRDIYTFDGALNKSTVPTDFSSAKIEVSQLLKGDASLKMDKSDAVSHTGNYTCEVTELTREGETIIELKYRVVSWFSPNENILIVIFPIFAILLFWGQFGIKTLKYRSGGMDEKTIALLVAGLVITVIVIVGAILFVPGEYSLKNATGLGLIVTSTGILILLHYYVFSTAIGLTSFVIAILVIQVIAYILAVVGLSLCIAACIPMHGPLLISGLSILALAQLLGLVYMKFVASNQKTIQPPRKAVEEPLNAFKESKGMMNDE
Chain of N-terminal Xaa-Pro-Lys N-methyltransferase 1 (Homo sapiens) (Q9BV86 whole entry, looked up): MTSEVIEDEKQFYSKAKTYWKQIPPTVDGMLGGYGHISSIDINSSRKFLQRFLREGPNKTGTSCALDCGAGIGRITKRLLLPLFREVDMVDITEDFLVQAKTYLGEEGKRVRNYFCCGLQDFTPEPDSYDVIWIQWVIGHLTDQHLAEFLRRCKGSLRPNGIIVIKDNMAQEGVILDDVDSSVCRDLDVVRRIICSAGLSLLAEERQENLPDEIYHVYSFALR
Chain of Parathyroid hormone/parathyroid hormone-related peptide receptor (Homo sapiens) (Q03431 whole entry, looked up): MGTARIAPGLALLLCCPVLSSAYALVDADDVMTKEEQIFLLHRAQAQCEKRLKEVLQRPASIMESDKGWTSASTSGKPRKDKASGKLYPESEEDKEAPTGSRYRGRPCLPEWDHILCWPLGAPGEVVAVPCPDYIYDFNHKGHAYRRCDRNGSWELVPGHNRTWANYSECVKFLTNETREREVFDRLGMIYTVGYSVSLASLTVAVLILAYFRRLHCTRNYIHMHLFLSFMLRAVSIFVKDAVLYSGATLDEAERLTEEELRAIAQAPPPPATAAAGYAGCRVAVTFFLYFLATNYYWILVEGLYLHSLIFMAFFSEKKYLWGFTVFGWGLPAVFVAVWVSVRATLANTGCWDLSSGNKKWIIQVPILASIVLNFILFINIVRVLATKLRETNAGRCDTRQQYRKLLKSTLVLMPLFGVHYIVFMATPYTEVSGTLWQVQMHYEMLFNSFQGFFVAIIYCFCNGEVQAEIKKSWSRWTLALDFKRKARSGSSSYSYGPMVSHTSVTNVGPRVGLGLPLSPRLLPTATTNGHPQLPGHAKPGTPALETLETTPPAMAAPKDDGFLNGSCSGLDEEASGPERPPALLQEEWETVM
Chain of Furin (Homo sapiens) (P09958 whole entry, looked up): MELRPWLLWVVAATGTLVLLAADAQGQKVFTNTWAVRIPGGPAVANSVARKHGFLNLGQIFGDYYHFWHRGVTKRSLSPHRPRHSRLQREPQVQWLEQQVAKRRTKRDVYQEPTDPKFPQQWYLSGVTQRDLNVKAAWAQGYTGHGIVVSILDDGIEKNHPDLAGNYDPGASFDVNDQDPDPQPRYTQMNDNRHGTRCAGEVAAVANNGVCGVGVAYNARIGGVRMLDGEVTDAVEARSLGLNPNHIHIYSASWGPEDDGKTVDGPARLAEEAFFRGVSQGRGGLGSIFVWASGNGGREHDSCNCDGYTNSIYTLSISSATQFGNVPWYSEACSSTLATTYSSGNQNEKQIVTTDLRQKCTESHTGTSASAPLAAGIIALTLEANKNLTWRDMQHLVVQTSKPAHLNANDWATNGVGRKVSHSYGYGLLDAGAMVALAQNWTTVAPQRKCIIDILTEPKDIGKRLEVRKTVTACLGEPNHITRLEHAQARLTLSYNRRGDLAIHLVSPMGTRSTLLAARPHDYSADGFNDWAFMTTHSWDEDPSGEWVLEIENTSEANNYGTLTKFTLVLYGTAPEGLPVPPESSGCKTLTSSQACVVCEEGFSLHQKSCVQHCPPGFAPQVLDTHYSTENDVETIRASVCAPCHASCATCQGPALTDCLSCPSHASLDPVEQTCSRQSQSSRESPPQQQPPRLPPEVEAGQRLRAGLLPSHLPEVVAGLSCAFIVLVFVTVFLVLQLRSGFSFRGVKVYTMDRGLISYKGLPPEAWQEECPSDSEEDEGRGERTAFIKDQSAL

Take `CO/N=C(\C(=O)N[C@@H]1C(=O)N2C(C(=O)O)=C(CSc3nc(=O)c(O)nn3C)CSC12)c1csc(N)n1` (stereo partly drawn): the Potency entry in assay [1], in assay [2], in assay [4], in assay [5] and in assay [6] was “inactive” each time. Besides, in assay [3], the result was inactive.

Take `NC(C(=O)N[C@@H]1C(=O)N2C(C(=O)O)=C(Cl)CS[C@H]12)c1ccccc1` (stereo partly drawn): the Potency result in assay [1], in assay [2], in assay [4], in assay [5] and in assay [6] was “inactive” throughout. For the same molecule, the outcome in assay [3] was inactive.

On to `C=CCn1c(=O)c2c(nc(-c3ccc(S(=O)(=O)O)cc3)n2C)n(C)c1=O`, for which the Potency entry in assay [1], in assay [2], in assay [4] and in assay [5] was “inactive” in each case. Moreover, the outcome in assay [3] was inactive. For the same molecule, the Potency in assay [6] was 15.8 µM (active); in assay [7], 2.99 µM (active).

Regarding `COC(=O)[C@H](NC(=O)c1cc(-c2ccccc2)nc2ccccc12)c1ccccc1`, the Potency result in assay [1], in assay [2], in assay [4] and in assay [5] was “inactive” in each case. In addition, the outcome in assay [3] was inactive. In assay [6], the Potency is 56.2 µM (active).

With `Cn1cc(C(F)(F)F)nc1-c1ccc(OCC(O)CNCCOc2ccc(O)c(C(N)=O)c2)cc1` (stereo not drawn), the Potency entry in assay [1], in assay [2], in assay [4] and in assay [5] was “inactive” throughout. Also, the outcome in assay [3] was inactive. For the same molecule, the Potency in assay [6] is 56.2 µM (active); with Furin (Homo sapiens), 24.1 µM (active); in assay [7], 26.7 µM (active).

On to `O=C(O)CCC/C=C\C[C@@H]1[C@@H](/C=C/[C@H](O)C2Cc3ccccc3C2)[C@@H](F)C[C@@H]1O`, for which the Potency result in assay [1], in assay [2], in assay [4], in assay [5] and in assay [6] was “inactive” in each case. Also, the result in assay [3] was inactive.

With `CC1CCN=C(N)S1` (stereo not drawn), the Potency entry in assay [1], in assay [2], in assay [4], in assay [5], in assay [6] and in assay [7] was “inactive” throughout. In addition, the result in assay [3] was inactive.

`Cc1nc2n(c(=O)c1CCN1CCC(c3noc4cc(F)ccc34)CC1)CCCC2O` (stereo not drawn): the Potency entry in assay [1], in assay [2], in assay [4], in assay [5] and in assay [6] was “inactive” each time. Also, the outcome in assay [3] was inactive.

Turning to `Cn1c(=O)c2c(nc(/C=C/c3cccc(Cl)c3)n2C)n(C)c1=O`, the Potency result in assay [1], in assay [2], in assay [4] and in assay [5] was “inactive” each time. The result in assay [3] was inactive.

In the case of `Nc1nc2[nH]c(=O)cnc2c(=O)[nH]1`, the Potency result in assay [1], in assay [2], in assay [4] and in assay [5] was “inactive” in each case. For the same molecule, the outcome in assay [3] was inactive. The Potency in assay [6] is 56.2 µM (active); in assay [7], 13.4 µM (active).

Take `C[N+](C)(C)CC=O`: the Potency entry in assay [1], in assay [2], in assay [4], in assay [5], in assay [6] and in assay [7] was “inactive” each time. In addition, the outcome in assay [3] was inactive.

Turning to `NC1CONC1=O` (stereo not drawn), the Potency entry in assay [1], in assay [2], in assay [4], in assay [5], in assay [6] and in assay [7] was “inactive” throughout. For the same molecule, the outcome in assay [3] was inactive.

For the molecule `O=c1cc(-c2ccccc2F)[nH]c2cc3c(cc12)OCO3`, the Potency result in assay [1], in assay [2], in assay [4] and in assay [5] was “inactive” each time. The outcome in assay [3] was inactive. Moreover, the values for the Potency in assay [6] and in assay [7] were 56.2 µM (active) and 26.7 µM (active), respectively.

`N=S(=O)(O)Cc1noc2ccccc12`: the Potency result in assay [1], in assay [2], in assay [4], in assay [5], in assay [6] and in assay [7] was “inactive” in each case. In addition, the result in assay [3] was inactive.

In the case of `COc1ccc(CCN(C)CCc2ccc(OC)c(OC)c2)cc1OC`, the Potency entry in assay [1], in assay [2], in assay [4], in assay [5], in assay [6] and in assay [7] was “inactive” throughout. Moreover, in assay [3], the outcome was inactive.

Regarding `N[C@H](C(=O)O)c1cc(O)cc(O)c1`, the Potency entry in assay [1], in assay [2], in assay [4], in assay [5], in assay [6] and in assay [7] was “inactive” in each case. Moreover, in assay [3], the result was inactive.

In the case of `N[C@@H](Cc1ccc(F)cc1)C(=O)O`, the Potency entry in assay [1], in assay [2], in assay [4], in assay [5], in assay [6] and in assay [7] was “inactive” each time. Further, in assay [3], the outcome was inactive.

`C#CCn1c(=O)c2c(ncn2C)n(C)c1=O`: the Potency entry in assay [1], in assay [2], in assay [4], in assay [5], in assay [6] and in assay [7] was “inactive” throughout. In assay [3], the result was inactive.

Consider `O=C(O)C1CN(CCCP(=O)(O)O)CCN1` (stereo not drawn), for which the Potency result in assay [1], in assay [2], in assay [4], in assay [5], in assay [6] and in assay [7] was “inactive” in each case. Moreover, the outcome in assay [3] was inactive.

Regarding `COc1ccc(CCn2nnnc2C2(c3ccc(C)cc3)CC2)cc1`, the Potency result in assay [1], in assay [2], in assay [4], in assay [5], in assay [6] and in assay [7] was “inactive” throughout. Also, in assay [3], the outcome was inactive.

As to `Nn1nnc2ccccc21`, the Potency entry in assay [1], in assay [2], in assay [4], in assay [5], in assay [6] and in assay [7] was “inactive” in each case. In addition, the outcome in assay [3] was inactive.

With `N[C@@H](Cc1c[nH]c2ccccc12)C(=O)O`, the Potency entry in assay [1], in assay [2], in assay [4], in assay [5], in assay [6] and in assay [7] was “inactive” each time. Besides, the outcome in assay [3] was inactive.

As to `CSC(N)=NCCC[C@H](N)C(=O)O`, the Potency result in assay [1], in assay [2], in assay [4], in assay [5], in assay [6] and in assay [7] was “inactive” in each case. In addition, in assay [3], the outcome was inactive.

For `NCCC1CCCC(CCN)N1` (stereo not drawn), the Potency result in assay [1], in assay [2], in assay [4], in assay [5], in assay [6] and in assay [7] was “inactive” throughout. The outcome in assay [3] was inactive.

On to `C=CCN1CCc2c(cc(O)c(O)c2Cl)C(c2ccccc2)C1` (stereo not drawn), for which the Potency result in assay [1], in assay [2], in assay [4] and in assay [5] was “inactive” throughout. Also, the outcome in assay [3] was inactive. The Potency in assay [6] was 20 µM (active); in assay [7], 18.9 µM (active).

For the molecule `NC(=O)c1ccccc1`, the Potency entry in assay [1], in assay [2], in assay [4], in assay [5], in assay [6] and in assay [7] was “inactive” in each case. In assay [3], the outcome was inactive.

As to `CCCCCCCCCCCCCCCCCCOC[C@H](COP(=O)([O-])OCC[N+](C)(C)C)OC`, the Potency result in assay [1], in assay [2], in assay [4], in assay [5], in assay [6] and in assay [7] was “inactive” in each case. For the same molecule, in assay [3], the outcome was inactive.
